Rows were chosen to be rich in hits. Some 3.2% of all compounds tested hit in one or more screens of this group.
PGC1a acetyl inh: lowers PGC1a acetylation signal in U2OS cells; AlphaScreen anti-acetyl-lysine; with virally co-expressed GCN5 acetyltransferase; inhibition, % at 15.6 µM; 350,000 tested, 0.17% active; AID 651687;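 active means every replicate shows inhibition of at least 40%; inconclusive means mean inhibition at least 40% but some replicate below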;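 further: 0% = neutral control wells and 100% = positive control wells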
INS-1E GSIS act: GLuc luminescence reporter in INS-1E cells, primary screen for activators of glucose-dependent secretion of insulin; INS-1E GLuc reporter insulin secretion, 2-3 h; activation, % at 16.6 µM; 370,000 tested, 0.61% active;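 active means lowest replicate activation of at least 40%, so every replicate reaches that level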;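 further: 0% = median of neutral control wells and 100% = median of IBMX positive control wells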
ERAP1 inh: blocks human ERAP1 aminopeptidase activity; Q9NZ08; recombinant ERAP1, Leu-AMC fluorescence, 60 min; inhibition, % at 10.7 µM; 340,000 tested, 0.15% active; AID 652197;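 active means mean replicate inhibition of at least 30%, or all replicates individually reaching that 30% level; inactive means mean below 30% and not every replicate reaching it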;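 further: 0% = neutral control wells and 100% = L-leucinethiol positive control wells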
Target sequence (Q9NZ08 whole entry, looked up): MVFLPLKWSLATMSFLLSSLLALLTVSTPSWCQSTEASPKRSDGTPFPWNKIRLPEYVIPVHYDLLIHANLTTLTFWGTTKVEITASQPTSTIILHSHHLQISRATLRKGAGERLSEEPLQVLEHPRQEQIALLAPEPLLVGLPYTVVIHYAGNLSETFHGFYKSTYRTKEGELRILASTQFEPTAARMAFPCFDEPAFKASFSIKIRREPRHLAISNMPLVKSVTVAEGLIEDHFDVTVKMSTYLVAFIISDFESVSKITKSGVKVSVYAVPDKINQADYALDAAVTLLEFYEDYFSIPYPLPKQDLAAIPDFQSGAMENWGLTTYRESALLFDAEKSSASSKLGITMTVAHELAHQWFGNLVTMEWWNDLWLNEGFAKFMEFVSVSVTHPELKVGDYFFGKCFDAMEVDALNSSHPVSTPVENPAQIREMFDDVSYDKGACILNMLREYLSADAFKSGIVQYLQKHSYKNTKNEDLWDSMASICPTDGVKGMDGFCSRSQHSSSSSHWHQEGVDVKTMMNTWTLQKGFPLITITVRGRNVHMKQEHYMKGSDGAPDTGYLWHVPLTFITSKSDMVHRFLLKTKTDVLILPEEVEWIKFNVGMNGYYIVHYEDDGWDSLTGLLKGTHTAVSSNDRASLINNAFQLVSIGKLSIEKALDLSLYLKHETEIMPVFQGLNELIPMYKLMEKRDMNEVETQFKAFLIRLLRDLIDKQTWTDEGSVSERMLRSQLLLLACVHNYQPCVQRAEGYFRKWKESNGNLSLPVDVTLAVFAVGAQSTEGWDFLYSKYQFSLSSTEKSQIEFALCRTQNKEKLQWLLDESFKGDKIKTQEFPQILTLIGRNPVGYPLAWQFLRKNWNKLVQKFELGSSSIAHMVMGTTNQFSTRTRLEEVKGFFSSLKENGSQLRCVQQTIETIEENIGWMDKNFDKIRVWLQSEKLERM
CaV13 FRET inh: Disruptors of the CACNA1D IQ motif to Ca2+-dependent inactivation inhibitor domain association, primary screening, Förster resonance energy transfer in intact living …; HEK cells, CFP/YFP FRET ICDI-IQ, plate reader, 10 min; percent FRET-ratio fall versus neutral wells; inhibition, % at 12.3 µM; AID 743397; 340,000 tested, 0.098% active;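 active means mean replicate inhibition of at least 30% and at least 1% of replicates passing that level; inconclusive means only one of the two criteria is met; inactive means neither criterion is met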;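 further: 0% = median of the neutral control wells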
rRNA inh HTS: inhibits bacterial ribosomal RNA function over humanized ribosomes. E. coli WT GFP vs humanized-ribosome RFP mutants, fluorescence, 24 h; stronger effect = lower value; DMSO median 0, no signal -100. 350,000 tested, 1.6% active. GFP signal change (wild-type ribosome), % (test concentration not listed);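 active means significant combined selectivity score with lowered wild-type GFP, culture density cut under 30%, mutant RFP and density less affected; inactive means any of these conditions unmet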
DENV2 CPE: protects cells from dengue virus 2 cytopathic effect; DENV2-infected cells, cytopathic effect rescue, plate reader; CPE inhibition, % at 9.99 µM; 350,000 tested, 1.7% active; in the data active means CPE inhibition above about 20%, passing the limit was not always enough; inconclusive means no clear call, values can overlap the other calls; tested in BHK-21 cells;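 further: 0% = median of neutral control wells and 100% = median of positive control wells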
* hit, by the source's call; ? = inconclusive; / = no result given.

SMILES	PGC1a acetyl inh	INS-1E GSIS act	ERAP1 inh	CaV13 FRET inh	rRNA inh HTS	DENV2 CPE
CN1[C@H](C(=O)Nc2nccs2)[C@@H](CO)[C@@H]2Cn3c(ccc(/C=C/c4ccccc4)c3=O)[C@@H]21	/	-9.6	1.0	/	-2.7	-5.5
O=C(Nc1ccccc1)N1CCCCN2[C@H](C1)[C@H](c1ccc(-c3ccncc3)cc1)[C@@H]2CO	1.8	-0.3	-0.7	/	-2.1	-8.5
COc1ccc(NC(=O)N[C@H]2CC[C@H](CCn3cc(-c4ccccc4F)nn3)O[C@@H]2CO)cc1	69.1*	2.9	1.1	/	-2.8	-3.5
O=C(C[C@H]1CC[C@H]2[C@@H](COC[C@H](O)CN2Cc2nccs2)O1)NCc1ccccc1	10.6	11.8	-1.2	/	-2.2	7.1
Cc1c(C(=O)NCc2cccnc2)oc2ccc(S(=O)(=O)N3CCC4(CC3)OCCO4)cc12	/	/	/	-4.5	/	/
Cc1cccn2c(=O)c(/C=C(\C#N)C(=O)NCc3ccco3)c(N3CCCCCC3)nc12	0.1	-12.1	3.7	-4.5	-29.8*	-4.2
Cc1ccc(S(=O)(=O)NNC(=S)Nc2ccccc2)cc1	-4.2	/	/	/	/	/
COc1ccc(NC(=O)Nc2cccc3c2O[C@@H](CN(C)C(=O)Nc2ccc4c(c2)OCO4)[C@@H](C)CN([C@@H](C)CO)C3=O)cc1	8.0	1.6	-3.0	/	-5.5	27.1*
C[C@@H]1CCCCO[C@H](CN(C)C(=O)Nc2ccc(F)cc2)[C@H](C)CN([C@@H](C)CO)C(=O)c2cc(NC(=O)Nc3ccc(F)cc3)ccc2O1	-4.1	0.3	2.9	/	1.3	10.2
COCC(=O)N1CC2(CN(C(C)=O)C2)c2c([nH]c3cc(OC)ccc23)[C@@H]1CO	-9.0	11.3	/	/	4.8	20.1*
CCOC(=O)c1oc2ccccc2c1NC(=O)c1ccc2c(c1)OCO2	-6.1	43.3	/	-6.0	/	/
COCCNC(=O)[C@H]1[C@H](CO)[C@H]2Cn3c(ccc(-c4ccc(F)cc4)c3=O)[C@@H]1N2C	/	22.8	-2.2	/	1.8	3.5
Cc1cccc(S(=O)(=O)N2CC[C@@H]3[C@@H](CO)N(C)c4ccc(-c5ccc(C#N)cc5)cc4[C@@H]32)c1	11.7	-31.2	0.9	/	0.7	45.4*
CC1=C(C(=O)OCc2ccccc2)C(c2ccc(Br)cc2)NC(=O)N1CCCCCC(=O)O (stereo not given)	/	-9.5	-1.2	-7.2	-26.1*	-9.1
CN(C)S(=O)(=O)c1ccc(C(=O)Nc2ccc3c(c2)CCC3)cc1	6.7	-9.7	-0.6	-19.6	-22.4	1.2
CCN(CC)CCn1c(=N)n(CCOc2ccccc2)c2ccccc21	-15.4	40.7	-5.3	-5.1	1.1	/
Cc1ccc(S(=O)(=O)Nc2ccc3c(c2)C(=O)N([C@H](C)CO)C[C@@H](C)[C@H](CN(C)C(=O)NC2CCCCC2)O3)cc1	-2.3	-0.6	3.3	/	-1.3	40.8*
Cc1cccn2c(=O)c(/C=C(\C#N)C(=O)NCc3ccco3)c(N3CCCCC3)nc12	-8.4	/	5.9	-5.0	5.8	-16.4
O=C(C[C@@H]1CC[C@H]2[C@@H](COC[C@@H](O)CN2Cc2ccc3c(c2)OCO3)O1)N1CCOCC1	-0.5	11.6	5.1	/	-0.1	29.8*
CCc1ccc(/C=N/NC(=O)Cc2ccc(OC)c(OC)c2)s1	/	17.3	1.0	-7.2	-23.6*	-2.2
COCC(=O)N(C)C[C@H]1Oc2cc(C#C[C@H](C)O)ccc2S(=O)(=O)N([C@H](C)CO)C[C@@H]1C	4.2	9.0	-2.3	/	6.5	-1.2
COc1cc(OC)cc(C(=O)N2CCCC(Nc3ccc(F)cc3)C2)c1 (stereo not given)	-6.0	0.9	1.2	-5.9	-12.2	4.4
C[C@H](CO)N1C[C@H](C)[C@H](CN(C)C(=O)Nc2ccc(C(F)(F)F)cc2)Oc2ncc(Br)cc2C1=O	-1.2	-18.9	0.5	-3.4	-7.2	10.7
COc1ccc(N2CCN(C(=O)Nc3ccccc3Cl)CC2)cc1	-3.0	8.4	2.8	-8.1	-22.9*	-1.5
CCOC(=O)C1CCCN(C(=O)C(C)(C)Oc2ccc(Cl)cc2)C1 (stereo not given)	-4.3	-47.5	1.8	-6.3	-30.5*	-8.0
SMILES	PGC1a acetyl inh	INS-1E GSIS act	ERAP1 inh	CaV13 FRET inh	rRNA inh HTS	DENV2 CPE
CN(C)CC(=O)N1[C@H](C#N)[C@H](c2ccc(C#CC3CCCC3)cc2)[C@@H]1CO	-30.9	13.8	3.3	/	1.6	31.0*
C[C@H]1CN([C@@H](C)CO)C(=O)c2cc(C3=CCCCC3)cnc2O[C@H]1CN(C)Cc1cccc(F)c1	-9.3	-10.7	-2.6	/	-2.2	4.8
C[C@@H]1CN([C@H](C)CO)C(=O)c2cccc(NC(=O)C3CCOCC3)c2O[C@@H]1CN(C)S(=O)(=O)c1ccc(F)cc1	-0.5	25.1	-0.1	/	0.0	-5.9
C[C@H](CO)N1C[C@H](C)[C@@H](CN(C)Cc2ccc(C(F)(F)F)cc2)Oc2c(NC(=O)Nc3ccc(F)cc3)cccc2C1=O	-21.2	-25.4	-0.2	/	-0.7	68.9*
C/C(=N\NC(=O)c1cc(C)[nH]n1)c1ccc(-c2ccccc2)cc1	79.4*	-11.5	4.3	-3.0	3.8	1.2
CC(C)CN(C(=O)C1CC1)C1CCS(=O)(=O)C1 (stereo not given)	6.0	7.4	-0.2	-7.4	6.7	-0.9
CCCNC(=O)N(C)C[C@@H]1Oc2cc(C3=CCCCC3)ccc2S(=O)(=O)N([C@H](C)CO)C[C@H]1C	-15.1	-2.8	4.0	/	-0.1	46.9*
O=C(NCCCC1CCCC1)C1CCC(=O)N(Cc2cccc(C(F)(F)F)c2)C1 (stereo not given)	-14.5	-40.9	-4.3	/	-51.5	26.1*
C[C@@H]1CN([C@@H](C)CO)C(=O)c2cccc(NC(=O)Nc3ccc4c(c3)OCO4)c2O[C@H]1CN(C)C	12.2	24.8	0.5	/	-2.6	14.7
CN(C)CCCN(C(=O)c1ccc([N+](=O)[O-])s1)c1nc2cc3c(cc2s1)OCCO3	/	8.6	-3.9	-6.2	-51.2	-0.5
Cc1ccc2nc(SCC(=O)Nc3ccc(F)cc3)nc(=O)n2c1	76.3*	8.6	1.8	-15.0	6.5	?
CO[C@H]1CN(C)C(=O)c2cc(NC(=O)c3ccc(F)cc3)ccc2OC[C@H](C)NC[C@@H]1C	2.5	5.4	/	/	-0.7	/
CN(Cc1ccccc1)C(=O)c1[nH]cnc1C(=O)NCc1ccccc1	/	6.4	0.4	-1.4	-28.3*	0.1
O=C1C(Cl)=C(Nc2ccc3cn[nH]c3c2)C(=O)c2ccccc21	54.7*	-43.3	3.5	-2.4	-12.4	-0.4
COc1ccc(OC)c(-c2csc(NC(=O)Cc3ccccc3)n2)c1	/	-6.6	-2.5	-2.9	-49.3	-1.3
CC1(C)C2CCC1(C)C(OC(=O)C[n+]1ccccc1)C2 (stereo not given)	-7.8	6.2	-0.5	-1.2	5.2	1.0

Compound activity from PubChem.
